Results taken from publication PMC5540273 (PLoS ONE, 2017).
pKd: −log10 of the molar value.
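Note: kd values determined as follow-up on hits from a single-replicate KINOMEscan panel screen.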

Each compound was assayed on ICK.
`O=C(Nc1n[nH]c2nc(-c3nccs3)c(Br)cc12)C1CCCC1` [SB-742609] gave a pKd of 6.66.
`CS(=O)(=O)c1ccc(-c2nc3n(c2-c2ccncc2)CCC3)cc1` [SKF-105942] was tested, and the pKd was less than 5.00.
With `Cc1cc(N2Cc3ccccc3C2)nc(Nc2ccc(S(=O)(=O)N3CCOCC3)cc2)n1.Cl` [GSK1669917] the pKd was less than 5.00.
For `Cl.NC(=O)c1cccc(Nc2nccc(Nc3ccc(Oc4cccc(Cl)c4)c(Cl)c3)n2)c1` [GW659008], the pKd was less than 5.00.

The compounds below were run on IRAK3.
Compound `Cc1ccc(NC(=O)Nc2cc(C(C)(C)C)nn2-c2ccccc2)cc1` [GSK1014915] has a pKd of less than 5.00.
`CS(=O)(=O)c1ccc(-c2c(-c3ncn[nH]3)sc(N3CCOCC3)c2C#N)cc1` showed a pKd of less than 5.00.
For `Cc1ccc(NC(=O)Nc2cccc(C(F)(F)F)c2)cc1` [GSK955403], the pKd was less than 5.00.
With `CCn1c(-c2ccccn2)nc2cnccc21` [SB-736398] the pKd was 5.12.
`Cc1ccc(NC(=O)Nc2cccc(Cl)c2)cc1-c1ccc(C(=O)Nc2ccncc2)cc1` [GSK1398468] showed a pKd of less than 5.00.

What follows are compounds tested on JAK1(JH2domain-pseudokinase).
`COc1ccc2nc(-c3cccc(C)n3)nc(Nc3ccncc3)c2c1` [GSK204919] was tested, and the pKd was 6.59.
In the case of `Cc1cccc(-c2nc(Nc3ccc4[nH]ncc4c3)c3ccccc3n2)n1` [GW857175], the pKd was 6.19.
With `Cc1nnc(-c2ccc3occ(-c4ccc(S(C)=O)cc4)c3c2)[nH]1` (centres unmarked) the pKd was 6.72.

These compounds were tested on JAK2(JH1domain-catalytic).
`COc1ccc(CNC(=O)NC2CCN(c3ccnc(Nc4cc(OC)c(OC)c(OC)c4)n3)C2)cc1` (centres unmarked) [GSK1379748] was tested, and the pKd was 6.46.
With `Cc1cccc(-c2cc(Nc3ccncc3)c3ccccc3n2)n1` [GSK223675] the pKd was less than 5.00.
`O=S(=O)(c1ccc(-c2ccnc3[nH]ccc23)cc1)N1CCCC1` [GSK846226] was tested, and the pKd was 6.44.
For `CSc1nn2c(=O)cc(N3CCOCC3)nc2n1Cc1cccc(C(F)(F)F)c1C` [GSK2363608], the pKd was less than 5.00.
`Cl.NC(=O)c1cccc(Nc2nccc(Nc3ccc(Oc4cccc(Cl)c4)c(Cl)c3)n2)c1` [GW659008] gave a pKd of 6.40.
